Assay outcomes: PubChem BioAssay, National Center for Advancing Translational Sciences (NCATS)
EPAC2 ag: qHTS for Agonist of cAMP-regulated guanine nucleotide exchange factor 4 (EPAC2): primary screen. Rap guanine nucleotide exchange factor 4 (Homo sapiens), Q8WZA2. EPAC2 activation, biochemical qHTS; response scale: 100% = 6.5 mM cAMP response. Potency, µM (titrated, usually from 154 µM), for inactives: at the top dose activation, most hits filed as activators. 360,000 compounds, 0.079% hits; also: potency is read from the fitted curve at half-maximal effect; nearly all actives have a fitted effect of over 50% in size
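Setup: EPAC2 100 nM, labeled Rap1B complex 250 nM, free GDP 50 uM. Compound titrations pinned in, brief spin, 5 min room temperature incubation. Kinetic fluorescence read over 30 min, normalized to 6.5 mM cAMP.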
USP1 inh: Inhibitors of USP1/UAF1: Primary Screen. Potency, µM (titrated, usually from 57.1 µM), for the others: top-dose activity change, negative = inhibition, usual class: inhibitors. 390,000 compounds, 0.23% hits. recombinant USP1/UAF1, Ub-Rhodamine cleavage fluorescence; also: potency is read from the fitted curve at half-maximal effect; % is scaled to controls: 0 for no effect and ±100 for the full control effect; nearly all actives have a fitted effect of over 60% in size
Target sequence (O94782 whole entry, looked up): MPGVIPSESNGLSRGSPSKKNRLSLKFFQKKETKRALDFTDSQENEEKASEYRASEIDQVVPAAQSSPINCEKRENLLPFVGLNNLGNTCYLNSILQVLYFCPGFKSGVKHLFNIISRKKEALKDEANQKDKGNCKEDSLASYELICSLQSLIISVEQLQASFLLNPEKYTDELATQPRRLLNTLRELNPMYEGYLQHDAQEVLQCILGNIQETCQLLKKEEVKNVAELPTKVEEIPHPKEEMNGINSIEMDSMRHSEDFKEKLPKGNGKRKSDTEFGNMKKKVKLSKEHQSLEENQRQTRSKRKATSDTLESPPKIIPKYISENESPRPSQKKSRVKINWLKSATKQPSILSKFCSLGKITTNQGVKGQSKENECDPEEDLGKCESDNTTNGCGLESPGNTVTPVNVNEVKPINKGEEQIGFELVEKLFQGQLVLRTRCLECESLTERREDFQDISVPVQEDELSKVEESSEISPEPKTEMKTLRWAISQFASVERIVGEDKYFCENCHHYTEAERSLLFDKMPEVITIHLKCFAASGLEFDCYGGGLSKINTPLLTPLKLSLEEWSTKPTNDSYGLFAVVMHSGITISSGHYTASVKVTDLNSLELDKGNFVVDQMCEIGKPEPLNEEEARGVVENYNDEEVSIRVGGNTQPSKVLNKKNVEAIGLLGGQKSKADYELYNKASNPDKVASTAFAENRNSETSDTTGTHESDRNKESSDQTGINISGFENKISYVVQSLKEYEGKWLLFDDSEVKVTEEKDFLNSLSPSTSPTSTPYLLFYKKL
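USP1/UAF1 complex at 1 nM was preincubated with compound for 15 min at room temperature, then Ub-Rho substrate (150nM final) was added. Fluorescence (480/540 nm) was read kinetically, 6 reads every 60 seconds.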
EPAC1 agonist: qHTS for Agonist of cAMP-regulated guanine nucleotide exchange factor 3 (EPAC1): primary screen. EPAC1 agonist qHTS, biochemical assay; response scale: 100% = response to 6.5 mM cAMP. Potency, µM (titrated, usually from 154 µM), for the others: at the top dose activation, most hits filed as activators. 360,000 compounds, 0.073% hits; also: potency is read from the fitted curve at half-maximal effect; nearly all actives have a fitted effect of over 60% in size
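Nucleotide exchange by EPAC1 (100 nM) on Rap1B–BODIPY-GDP (250 nM) in the presence of 50 uM GDP is tracked fluorescently at 480/540 nm over 30 min. Signals are normalized to a 6.5 mM cAMP control.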
EPAC2 antag: qHTS for Antagonist of cAMP-regulated guanine nucleotide exchange factor 2 (EPAC2): primary screen; Rap guanine nucleotide exchange factor 4 (Homo sapiens), Q8WZA2; EPAC2 GEF exchange of Rap1B-BODIPY-GDP, fluorescence; Potency, µM (titrated, usually from 114 µM), inactives show at the highest dose activity, negative = inhibition, usual class: inhibitors; 360,000 compounds, 0.18% hits; AID 720708, 2013; also: potency is read from the fitted curve at half-maximal effect; % is scaled to controls: 0 for no effect and ±100 for the full control effect; nearly all actives have a fitted effect of over 45% in size
Coupling enz: qHTS Assay for Inhibitors of Fructose-1,6-bisphosphate Aldolase from Giardia Lamblia: Coupling assay counterscreen. coupling enzyme system counterscreen, AmpLite Red fluorescence. activity change, negative = inhibition, % at 58.2 µM, hits read low. 290,000 compounds, 0.67% hits; in the data active = activity change below about -30%; also: % is scaled to controls: 0 for no effect and ±100 for the full control effect
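Final compound at 57.5 uM, incubated 10 min at RT with coupling enzyme reagent (glyceraldehyde-3-phosphate), then 20 min with substrate and AmpLite Red detection. Fluorescence read at 525/598 nm; tests interference with the coupling assay, not aldolase inhibition.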
EPAC1 antagonist: qHTS for Antagonist of cAMP-regulated guanine nucleotide exchange factor 3 (EPAC1): primary screen | EPAC1 GEF assay, Rap1b-BODIPY-GDP exchange fluorescence | Rap guanine nucleotide exchange factor 3 (Homo sapiens), O95398 | 360,000 compounds, 0.14% hits | Potency, µM (top dose mostly 115 µM), for the others: at the top dose activity change, negative = inhibition, hits mostly inhibitors;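 also: potency is read from the fitted curve at half-maximal effect; plate controls were vehicle for no effect and positive control for full effect; nearly all actives have a fitted effect of over 50% in size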
* marks the source's active call; other numbers are inactive results; ? = inconclusive; . = not tested or not shown; [ ] = dose if it differs, or a comment. Shown are actives, neighbours in structure and some others; about 0.87% of the full set was active somewhere. Unless noted, calls follow the shape of the dose curve; as a rule, active = well fitted curve in the direction sought with a large enough effect; inconclusive = small, poorly fitted or top-dose-only effect, or another doubt; inactive = no such curve, though single readings can be large; an effect the other way counts as inactive or inconclusive.

SMILES	EPAC2 ag	USP1 inh	EPAC1 agonist	EPAC2 antag	Coupling enz	EPAC1 antagonist
CCOC(=O)C1=C(C)NC(=S)NC1c1ccsc1 (stereo not given)	-0.1%	-19.1%	6.9%	-0.8%	-0.8	0.5%
COc1ccc([N+](=O)[O-])cc1/C=N/NC(=O)CNC(=O)C(c1ccccc1)c1ccccc1	14.9%	-22.5%	2.2%	3.6%	-30.1*	5.5%
S=C(Nc1ccc(Cl)cc1)Nc1cccc2cnccc12	9.9%	?	1.7%	-0.6%	-47.6*	17.0%
COc1cc(/C=C(\C#N)c2nc3ccc(C)cc3[nH]2)c([N+](=O)[O-])cc1OC	6.0%	-14.7%	-5.6%	-3.8%	-3.6	-18.5%
O=C(O)c1ccccc1-c1ccccc1C(=O)Nc1ccc(OC(F)(F)F)cc1	-1.9%	-0.6%	7.8%	-14.2%	5.0	-1.9%
CCN(CC)c1ccc2cc(C(=O)Nc3cccnc3N3CCOCC3)c(=O)oc2c1	.	.	.	.	-6.1	.
CC1(C)CC(=O)C2=C(C1)N(c1cccc(O)c1)C1=C(C2)C(=O)CC(C)(C)C1	-7.0%	-16.9%	2.1%	7.2%	-36.1*	-15.4%
O=C1c2ccc3c4c(ccc(c24)C(=O)N1NC(=O)C(F)(F)F)CC3	4.1%	?	-6.8%	15.4%	4.5	9.0%
O=C(N/N=C/c1ccc(N2CCOCC2)o1)c1cccc([N+](=O)[O-])c1	1.6%	-7.6%	-2.2%	-20.5%	-43.9*	-18.4%
COc1cc(OC)c(OC)cc1/C=C1\CC(C)C/C(=C\c2cc(OC)c(OC)cc2OC)C1=O (stereo not given)	16.3%	35.5µM*	-2.6%	0.8%	-1.7	-2.1%
CCN(CC)CCNC(=O)C1CCN(C(=O)c2cnn(-c3ccccc3)c2-n2cccc2)CC1	.	-8.9%	.	.	.	.
Cc1cccc(NS(=O)(=O)c2ccc(Br)s2)n1	2.1%	-18.0%	-2.6%	5.3%	2.7	6.3%
CCNC(=O)c1cc2c(c(-c3cccc(-c4cc5ccccc5o4)c3)n1)[C@H](CCO)N(C(=O)NC(C)C)C2	6.9%	.	-2.4%	-8.6%	.	-8.4%
COc1ccc(C=Nc2cccnc2N)cc1	-1.5%	-21.8%	8.7%	-7.7%	0.0	-24.1%
CC(=O)N[C@@H](Cc1ccc(O)cc1)C(=O)N[C@H](C(=O)N[C@@H](C)C(=O)N[C@H](C=O)CC(=O)O)C(C)C	.	.	.	.	-0.3	.
Cn1c(COc2ccc(Br)cc2)nnc1SC1CCc2ccccc2C1=O (stereo not given)	9.4%	-9.6%	4.9%	-13.0%	-56.6*	-14.0%
CN(C)Cc1cc(O)c(CN(C)C)cc1O	17.7%	?	7.5%	15.3%	-31.8*	-12.8%
O=C(O)c1ccnc(C(=O)O)c1	2.4%	-14.5%	-0.2%	6.8%	-72.2*	0.6%
CCOc1ccc2noc3c2c1C(=O)c1ccccc1-3	8.3%	-18.1%	-11.5%	3.9%	-45.5*	3.7%
CSC1=NSC2=NC(=O)/C(=C/c3coc4ccccc4c3=O)C(=N)N12	89.1µM*	25.1µM*	100µM*	92.8%	4.5	76.3%
CCN(CC)c1ccc2cc(C(C)=O)c(=O)oc2c1	?	?	?	71.2%	-0.7	65.9%
CC1COc2ccccc2C1=O (stereo not given)	.	.	.	.	3.5	.
CC(C)CSC1=NSC2=NC(=O)/C(=C\c3cccs3)C(=N)N12	2.2%	-11.4%	-9.5%	-8.0%	7.9	-4.0%
COc1ccc(CC(=O)Nc2c3c(nn2C(C)(C)C)CS(=O)(=O)C3)cc1OC	8.1%	-13.3%	-4.8%	7.2%	.	15.8%
COCCCN1CC23C=CC(O2)C(C(=O)OC)C3C1=O (stereo not given)	4.1%	-1.5%	-6.3%	-19.3%	.	-2.5%
SMILES	EPAC2 ag	USP1 inh	EPAC1 agonist	EPAC2 antag	Coupling enz	EPAC1 antagonist
O=C(Cn1c(=O)cnc2ccccc21)N1CCCc2ccccc21	9.7%	-7.3%	5.3%	-7.2%	1.1	-18.4%
O=C(N/N=C/c1ccccc1C(=O)O)c1cccc(S(=O)(=O)Nc2cc(Cl)ccc2Cl)c1	6.2%	-10.8%	6.0%	-15.5%	17.3	?
COc1cc(SSc2cc(OC)cc([N+](=O)[O-])c2N)c(N)c([N+](=O)[O-])c1	-3.4%	-24.6%	9.7%	-22.8%	-30.2*	-16.2%
CCN(CC)c1ccc2cc(C(N)=O)c(=O)oc2c1	7.0%	?	2.8%	-3.0%	1.5	-0.4%
COc1ccccc1NC(=O)COC(=O)c1ccc([N+](=O)[O-])s1	4.8%	14.1µM*	8.4%	?	0.9	11.2µM*
C/C(Cn1nnc([N+](=O)[O-])n1)=N\NC(=O)c1ccncc1	5.9%	-8.0%	5.7%	5.0%	-40.3*	-16.7%
O=C(N/N=C/c1ccc(-c2ccccc2[N+](=O)[O-])o1)c1cncc(Br)c1	3.8%	-12.2%	5.2%	-2.7%	-13.3	-9.9%
C/C(Cn1nnc([N+](=O)[O-])n1)=N\NC(=O)c1cccc(Cl)c1	11.2%	-7.8%	3.1%	-1.5%	-36.1*	-2.6%
CC1(C)CC(=O)C2=C(C1)N(c1ccccc1)C(=O)C(C(=O)OCc1ccccc1)C2 (stereo not given)	1.1%	-19.7%	-9.8%	-19.2%	.	-13.8%
Nn1c(Nc2ccccc2)nc2ccccc21	3.5%	-6.1%	4.7%	0.0%[57.1 µM]	1.7	-11.7%
CCCSc1nc2c3c(sc2c(=O)[nH]1)CC(C)(CC)OC3 (stereo not given)	-6.2%	-11.8%	1.6%	-3.5%	1.0	9.3%
Cc1[nH]cnc1CN1CCc2c(c3ccccc3n2C)C1=O	0.5%	35.5µM*	-13.5%	15.1%	.	-16.4%
OCC[n+]1ccc(/C=C/c2c[nH]c3ccccc23)cc1	?	28.2µM*	?	67.3%	-48.1*	29.3%
COc1ccccc1/C=N/NC(=O)CSc1ccc2ccccc2n1	25.6%	-23.6%	16.3%	-5.2%	-33.1*	-9.1%
CC(=O)c1cccc(-c2ccc3c(=O)[nH]c(Nc4ccccc4)cc3c2)c1	8.0%	3.16µM*	12.6%	4.9%	.	50.1µM*
